Bioassay records (PubChem BioAssay)
In the library only some 4.7% were active in any assay of this set; here they are far more common.
TRHR agonist: qHTS for Small Molecule Agonists and Allosteric Enhancers of Human TRH Receptor: Primary Screen for Agonists; Thyrotropin-releasing hormone receptor (Homo sapiens), P34981; TRHR cells, calcium flux fluo-8, FDSS agonist mode; activation, % at 2 µM; 360,000 tested, 0.18% active; AID 493084, 2011
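Agonist-mode FDSS calcium read (Ex 480/Em 530, 1 s cycles) in 1536-well TRHR cells with fluo-8 dye, after 10-cycle baseline and 23 nL compound addition; TRH at EC20 (10 nM final) added afterwards for the enhancer phase.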
D1 antagonist: Antagonist of Human D 1 Dopamine Receptor: qHTS; activity change, negative = inhibition, % at 10 µM; HEK293 TREx D1 cells, calcium flux, dopamine EC80; stronger effect = lower value; D(1A) dopamine receptor (Homo sapiens), P21728; 360,000 tested, 3.2% active; in the data active = activity change below about -30%
Target sequence (P21728 whole entry, looked up): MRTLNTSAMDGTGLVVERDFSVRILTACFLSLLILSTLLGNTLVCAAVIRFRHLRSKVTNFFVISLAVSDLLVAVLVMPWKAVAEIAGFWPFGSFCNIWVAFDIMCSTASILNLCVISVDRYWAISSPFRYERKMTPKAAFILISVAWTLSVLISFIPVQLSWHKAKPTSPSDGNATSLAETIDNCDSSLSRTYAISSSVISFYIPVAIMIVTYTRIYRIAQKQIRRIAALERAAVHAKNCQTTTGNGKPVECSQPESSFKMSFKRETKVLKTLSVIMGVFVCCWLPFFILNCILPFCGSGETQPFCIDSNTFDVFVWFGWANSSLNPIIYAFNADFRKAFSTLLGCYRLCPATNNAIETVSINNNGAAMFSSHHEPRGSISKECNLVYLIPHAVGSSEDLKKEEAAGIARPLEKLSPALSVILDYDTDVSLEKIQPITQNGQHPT
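After overnight tetracycline induction at 30 C, force-coupled D1 HEK293 cells took up a no-wash calcium dye at room temperature. Compounds were added and monitored 180 s, and the response to EC80 dopamine was then recorded.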
D1 ag: Allosteric Agonists of the Human D1 Dopamine Receptor: qHTS; D(1A) dopamine receptor (Homo sapiens), P21728; HEK293 T-REx D1 cells, calcium flux, agonist mode; activation, % at 2 µM; 360,000 tested, 1% active; AID 504660, 2011
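Inducible HEK293 T-REx D1 cells, force-coupled to calcium signalling, were plated at 4000 cells/well with tetracycline and held overnight at 30 C. After no-wash calcium dye loading, compound-evoked calcium rise over 180 s flagged agonists.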
D1 potentiator: Potentiators of Human D1 Dopamine Receptor: qHTS | HEK293 TREx D1 cells, calcium flux, dopamine EC20 potentiation | D(1A) dopamine receptor (Homo sapiens), P21728 | 360,000 tested, 0.036% active | potentiation, % at 10 µM; in the data active = potentiation above about 30%
TRHR PAM: qHTS for Small Molecule Agonists and Allosteric Enhancers of Human TRH Receptor: Primary Screen for Enhancers; Thyrotropin-releasing hormone receptor (Homo sapiens), P34981; TRHR cells, fluo-8 calcium fluorescence, EC20 TRH enhancement; enhancement, % at 2 µM; 360,000 tested, 0.66% active; AID 493056, 2011; in the data active = enhancement above about 30%
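TRHR-expressing cells loaded with fluo-8 calcium dye were read kinetically (ex 480/em 530) during compound addition, then stimulated with an EC20 of TRH (10 nM final). Enhancement of the Gq-mediated intracellular calcium response was scored.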
Hits are given with their value; – = inactive; · = no result shown; ! = a repeat was not active. Rule as the data show it, unless noted: active = activation above about 30%; inactive = the rest.

SMILES	TRHR agonist	D1 antagonist	D1 ag	D1 potentiator	TRHR PAM
CCOc1ccc(C(=O)CCC(=O)N(CC)CC(=O)NCc2cccs2)cc1	–	–	–	–	–
CCC(=O)N1c2ccc(S(=O)(=O)NCc3cccc(OC)c3)cc2CC1C (stereo not given)	–	-76	–	–	–
CCN(CC)S(=O)(=O)c1ccc2nc(NC(=O)c3cncc(Br)c3)sc2c1	–	–	30.6	–	–
CCCCOC(=O)c1ccccc1N1C(=O)C2C3CCC(C3)C2C1=O (stereo not given)	–	-32.3	–	–	–
COC(=O)/C=C/c1cnc[nH]1	–	-30.9	–	–	–
Cc1ccc(C)c(NC(=O)CN2CCCN(Cc3cccc(Cl)c3)S2(=O)=O)c1	–	-78.6	–	–	–
N#CC1=C(SCC(=O)c2ccccc2)NC2=C(C(=O)CCC2)C1c1ccco1 (stereo not given)	–	-44	–	–	–
CCOC(=O)Cc1csc(NC(=O)C(C)c2ccc([N+](=O)[O-])cc2)n1 (stereo not given)	–	-38	58	–	–
O=C(NCc1cccs1)C1CCCN(S(=O)(=O)c2cnc[nH]2)C1 (stereo not given)	–	–	–	·	–
Cc1cc(C)cc(NC(=O)CCNC(=O)c2ccc([N+](=O)[O-])cc2)c1	–	–	–	–	–
CCCCOc1ccc(S(=O)(=O)Nc2cccnc2)cc1	–	-37	–	–	–
Cc1ccc(/C=C/C(=O)Nc2ccc([N+](=O)[O-])cc2)o1	–	-46	–	–	–
Cn1c(=O)c2c([nH]c(=O)n2Cc2ccc(Cl)cc2Cl)n(C)c1=O	–	–	–	–	–
CCOc1ccc(NC2=C(OC)C(=O)c3ccccc3C2=O)cc1	–	-33	–	–	–
O=C(NCCc1ccc(Cl)cc1)c1ccc(CSCc2cccc(Cl)c2)o1	–	–	–	–	–
Cn1nnnc1SCC(=O)Nc1ccc(Oc2ccc(Cl)cc2)cc1	–	-30	–	–	–
O=C(COC(=O)c1cc(-c2cccs2)nc2ccccc12)c1ccc(Br)cc1	–	–	–	–	–
COC(=O)C1=C(c2ccccc2)c2ccccc2S(=O)(=O)N1CC(=O)Nc1cccc(C(C)=O)c1	–	–	–	–	–
Cc1ccn2c(=O)cc(COc3ccc(NC(=O)c4ccccc4F)cc3)nc2c1	–	–	–	–	–
COc1ccc(N2CCN(S(=O)(=O)c3ccc(-c4cc(C(F)(F)F)on4)s3)CC2)cc1	–	–	–	–	–
CCOC(=O)C1=C(C)NC(C)=C(C(=O)OCCNC(=O)c2cccnc2)C1c1cccc([N+](=O)[O-])c1 (stereo not given)	–	–	–	–	–
Cc1c(C(=O)Nc2ccc(OC(F)(F)F)cc2)sc2nc3n(c(=O)c12)CCC3	–	–	–	–	–
COc1ccccc1OCC(=O)N(Cc1nc(-c2ccc(Cl)cc2)no1)C(C)C	–	-35.3	–	–	–
Cc1cnc(C(=O)OCC(=O)Nc2ccc(Oc3ccccc3)cc2)cn1	–	-41.2	–	–	–
Fc1ccc(C2CC(c3ccc(F)cc3)n3ncnc3N2)cc1 (stereo not given)	–	–	–	–	–
SMILES	TRHR agonist	D1 antagonist	D1 ag	D1 potentiator	TRHR PAM
Cc1ccc(N2/C(=N/c3nc(C)cc(C)n3)NC(=O)CC2C(=O)O)cc1 (stereo not given)	–	–	–	–	–
CCN1CCN(C2=CC3=CC(=C(C#N)C#N)CCC3CC2)CC1 (stereo not given)	235	–	590	–	–
CCOc1ccc(CCNc2ncnc3onc(-c4ccc(Cl)cc4)c23)cc1	–	-48	–	–	–
O=C(NCC1(N2CCOCC2)CCCCC1)c1cccc(S(=O)(=O)Nc2ccc(F)cc2)c1	–	–	–	–	–
O=C(COC(=O)/C=C/c1ccccc1Cl)NC(=O)NCc1ccccc1	–	–	31.8	–	–
CCc1ccc(C2CC(=O)Nc3c2c(=O)n(C)c2ncnn32)cc1 (stereo not given)	–	-39	–	–	–
COc1ccccc1C1CC(c2ccc(NS(C)(=O)=O)cc2)=NN1S(=O)(=O)c1ccccc1 (stereo not given)	–	–	–	–	–
COc1ccc2cc(C(c3nnnn3C(C)(C)C)N3CCc4ccccc4C3)c(=O)[nH]c2c1 (stereo not given)	–	-45	–	–	–
CCC(CC)C(=O)Nc1cccc(-c2ccc3nncn3n2)c1	–	–	–	–	31.4
Cn1cc(-c2cc3n(n2)CCC(=O)N3CCCC(=O)NCc2ccc(F)cc2)c2ccccc21	–	-32.7	–	–	–
COc1cc(/C=N/NC(=O)CC2(C)OCCCO2)ccc1OCc1ccc(Cl)cc1Cl	–	–	–	–	–
NC1=NC2(CCCCC2)N=C(Nc2ccc(Br)cc2)N1	–	-37	–	–	–
COc1ccccc1NC(=O)NCCN1CCN(c2cccc(Cl)c2)CC1	–	-39.8!	–	–	–
COc1cc(Nc2ncc3c(n2)CCN(Cc2cccc(C)c2)C3)cc(OC)c1	–	–	–	–	–
Clc1cccc2c1Sc1ccccc1CC2N1CCNCC1 (stereo not given)	–	-78	57	–	–
CCc1ccc(NC(=O)Nc2cccs2)cc1	–	-37	–	–	–
CCc1ccc(NC(=O)N2CCN(Cc3nc4ccc(C)cc4o3)CC2)cc1	–	–	–	–	–
CCc1noc(N)c1C(=O)Nc1ccc(F)c(Cl)c1	–	-35.5	–	–	–
COc1ccc(C(=O)Nc2ccc(-n3nncc3-c3ccc(OC)c(OC)c3)cc2)cc1	–	–	–	–	–
Cc1ccc(S(=O)(=O)Nc2cccnc2)cc1	–	–	–	–	–
O=C(Nc1ccc2c(c1)OCCO2)N1CCN(c2ccccc2)CC1	–	-46	–	–	–
CCC(Oc1ccc(F)cc1)C(=O)Nc1c(C(=O)c2ccc(C)cc2)oc2ccccc12 (stereo not given)	–	–	–	–	–
CCCOc1ccccc1C(=O)Nc1nc2c(s1)CCCC2	–	–	–	–	–
CCOC(=O)c1sc(NC(=O)c2cccc(S(=O)(=O)N(CC)CC)c2)cc1C	–	–	–	–	–
